“And” between values parts separate entries of the source, which are not always exact repeats. Equal values may be shown once. Inconclusive results are not listed. Where a call stands in place of a potency, no number is given. The source made the active and inactive calls. Unless noted, calls follow the shape of the dose curve; as a rule, active = well fitted curve in the direction sought with a large enough effect in the repeat runs; inconclusive = weak or mixed curves; inactive = no such curve, though single readings can be large; an effect the other way counts as inactive or inconclusive.
Legend:
[1] = Human pregnane X receptor (PXR) small molecule agonists, qHTS cell viability counter screen (AID 1346977); also: nearly all actives have a fitted effect of over 50% in size; also: potency is read from the fitted curve at half-maximal effect
How it was run: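 PXR-Luc HepG2 cells (2,000/well, 5% charcoal-stripped FBS) preincubated 5 hr, then exposed to compounds 24 hr at 37 C. Viability read in the same wells by CellTiter-Fluor fluorescence, reagent added at 23 hr, 1 hr incubation.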

[2] = Caspase-3/7 induction in HepG2 cells by small molecules, qHTS assay (AID 1346978); also: nearly all actives have a fitted effect of over 15% in size
How it was run: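 Wild-type HepG2 cells, 2,000/well, settled 5 hr at 37 C and 5% CO2, then compound-treated for 17 hr; caspase-3/7 activity read by luminescent Caspase-Glo 3/7 after 30 min at room temperature.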

[3] = Caspase-3/7 induction in CHO-K1 cells by small molecules, qHTS assay (AID 1346980); also: nearly all actives have a fitted effect of over 15% in size
How it was run: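 Wild-type CHO-K1 cells exposed to compounds for 17hr at 37 C, 5% CO2. Caspase-3/7 activity then measured by Caspase-Glo 3/7 luminescence after 30min at room temperature.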

[4] = Caspase-3/7 induction in HepG2 cells by small molecules, qHTS cell viability counter screen (AID 1346981); also: nearly all actives have a fitted effect of over 30% in size; also: potency is read from the fitted curve at half-maximal effect
How it was run: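 In this quantitative HTS counter screen, compounds delivered in DMSO were left on unmodified HepG2 cells for 16 hr at 37 C. Viability was then determined fluorometrically with CellTiter-Fluor, in parallel with caspase-3/7 induction in the same wells.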

[5] = biological target: Nuclear receptor subfamily 1 group I member 2 (Homo sapiens) (UniProt O75469); assay: Human pregnane X receptor (PXR) small molecule agonists, qHTS assay (AID 1346982); also: nearly all actives have a fitted effect of over 35% in size; also: potency is read from the fitted curve at half-maximal effect
How it was run: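 Reporter HepG2 cells expressing PXR-Luc are cultured in charcoal-stripped FBS (5%), treated with compounds for 24 hr at 37 C, and assayed by ONE-Glo luminescence after 30 min at room temperature.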

[6] = biological target: Acetylcholinesterase (Homo sapiens) (UniProt P22303); assay: Acetylcholinesterase (AChE) small molecule antagonists: colormetric cell-based qHTS assay (AID 1347395; calls by dose curve; also: nearly all actives have a fitted effect of over 30% in size)
How it was run: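 SH-SY5Y cells attached overnight, exposed to compound 30 min at 37 C, then given DTNB/acetylthiocholine; after 90 min at 37 C, colorimetric thiocholine read gives cellular AChE activity.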

[7] = Caspase-3/7 induction in CHO-K1 cells by small molecules, qHTS cell viability counter screen (AID 1346979); also: nearly all actives have a fitted effect of over 35% in size; also: potency is read from the fitted curve at half-maximal effect
How it was run: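 Wild-type CHO-K1 cells (1,500/well) treated with compound after 5 h plating; after 16 h at 37C, viability read as CellTiter-Fluor fluorescence following 1 h reagent incubation, in the same wells as the caspase read.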

Sequence of Nuclear receptor subfamily 1 group I member 2 (Homo sapiens) (O75469 whole entry, looked up): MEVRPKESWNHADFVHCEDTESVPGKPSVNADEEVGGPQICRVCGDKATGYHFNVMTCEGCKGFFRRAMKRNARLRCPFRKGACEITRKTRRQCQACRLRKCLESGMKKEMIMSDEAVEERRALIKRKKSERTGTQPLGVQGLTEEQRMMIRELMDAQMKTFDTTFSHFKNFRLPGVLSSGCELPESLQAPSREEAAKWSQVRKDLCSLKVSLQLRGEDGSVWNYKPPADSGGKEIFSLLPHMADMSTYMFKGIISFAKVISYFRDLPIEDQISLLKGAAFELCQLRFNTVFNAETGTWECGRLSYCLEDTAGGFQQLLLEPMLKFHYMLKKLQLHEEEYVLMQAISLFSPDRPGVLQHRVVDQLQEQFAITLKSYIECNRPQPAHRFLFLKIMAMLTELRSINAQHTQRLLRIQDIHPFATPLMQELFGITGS
Sequence of Acetylcholinesterase (Homo sapiens) (P22303 whole entry, looked up): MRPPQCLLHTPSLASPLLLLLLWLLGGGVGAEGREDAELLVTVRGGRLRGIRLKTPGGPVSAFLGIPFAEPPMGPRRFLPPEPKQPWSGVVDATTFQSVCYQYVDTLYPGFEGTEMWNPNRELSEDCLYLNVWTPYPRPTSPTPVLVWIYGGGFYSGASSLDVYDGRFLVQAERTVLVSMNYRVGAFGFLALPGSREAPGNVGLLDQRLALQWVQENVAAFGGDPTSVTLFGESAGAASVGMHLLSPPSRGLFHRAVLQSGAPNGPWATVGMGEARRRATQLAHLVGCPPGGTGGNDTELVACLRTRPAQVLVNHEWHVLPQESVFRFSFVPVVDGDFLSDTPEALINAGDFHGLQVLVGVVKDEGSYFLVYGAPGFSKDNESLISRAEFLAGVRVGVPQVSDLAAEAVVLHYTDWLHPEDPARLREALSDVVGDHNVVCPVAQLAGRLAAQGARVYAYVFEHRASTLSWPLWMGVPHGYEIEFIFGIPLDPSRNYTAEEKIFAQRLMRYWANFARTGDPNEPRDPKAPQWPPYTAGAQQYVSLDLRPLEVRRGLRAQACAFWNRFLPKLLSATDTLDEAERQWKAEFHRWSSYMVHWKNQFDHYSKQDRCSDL

For `O=C1c2ccccc2C(=O)N1SC(Cl)(Cl)Cl`, which Potency [1] is on record?
Its Potency is 39.8 µM (active) and 17.2 µM (active).

And the Potency [2]?
Its Potency is “inactive”.

And the Potency [3]?
The Potency was “inactive”.

And the Potency [4]?
The Potency was 24.3 µM (active).

What about the Potency [5] of the same molecule?
Its Potency is 6.03 µM (active).

What about the Potency [6] of the same molecule?
Its Potency is “inactive”.

For `C[C@]12C=CC3=C4CCC(=O)C=C4CC[C@H]3[C@@H]1CC[C@@H]2O`, which Potency [1] is on record?
The Potency was “inactive”.

And the Potency [2]?
The Potency was “inactive”.

And the Potency [7]?
Its Potency is 60.7 µM (active) and 46.1 µM (active).

And the Potency [3]?
Its Potency is “inactive”.

What about the Potency [4] of the same molecule?
The Potency was “inactive”.

What about the Potency [6] of the same molecule?
Its Potency is “inactive”.

What does the source list for `COC(=O)C1(O)c2ccccc2-c2ccccc21`?
Potency [1]: inactive; Potency [2]: inactive; Potency [7]: inactive; Potency [3]: inactive; Potency [4]: inactive; Potency [6]: inactive

What does the source list for `Nc1ccccc1C(=O)OCCc1ccccc1`?
Potency [1]: inactive; Potency [2]: inactive; Potency [3]: inactive; Potency [4]: inactive; Potency [5]: 48.8 µM (active) and 30.6 µM (active); Potency [6]: inactive

With `CC(=O)NNc1ccccc1` as the molecule, how does the Potency [1] read?
The Potency was “inactive”.

What about the Potency [2] of the same molecule?
Its Potency is “inactive”.

And the Potency [3]?
The Potency was “inactive”.

And the Potency [4]?
Its Potency is “inactive”.

For `N#CC1(N=NC2(C#N)CCCCC2)CCCCC1`, which Potency [1] is on record?
Its Potency is “inactive”.

What about the Potency [7] of the same molecule?
Its Potency is “inactive”.

What about the Potency [3] of the same molecule?
Its Potency is “inactive”.

And the Potency [4]?
The Potency was “inactive”.

And the Potency [6]?
The Potency was “inactive”.

For `C=C(C)C(=O)OCCCCOC(=O)C(=C)C`, which Potency [1] is on record?
Its Potency is “inactive”.

What about the Potency [7] of the same molecule?
Its Potency is “inactive”.

And the Potency [3]?
The Potency was “inactive”.

What about the Potency [4] of the same molecule?
Its Potency is “inactive”.

And the Potency [5]?
The Potency was “inactive”.

What about the Potency [6] of the same molecule?
Its Potency is “inactive”.

Which Potency [1] does the source give for `CCCC(C)(COC(N)=O)COC(=O)NC(C)C` (centres undefined) here?
The Potency was “inactive”.

And the Potency [3]?
Its Potency is “inactive”.

What about the Potency [4] of the same molecule?
The Potency was “inactive”.

And the Potency [5]?
The Potency was “inactive”.

What about the Potency [6] of the same molecule?
Its Potency is “inactive”.

Reference: PubChem BioAssay (Tox21)
